Compounds without any hit were thinned out: in the full panel of roughly 83,000, 20% have a hit.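 Assay: single dose, 48 h. Readout: percent growth (0 = no net growth; negative = cell death). Active: <10.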 A number with no mark means an inactive call. Activity calls are given as the source filed them.

Common to all, as to assay: NCI-60 one-dose screen, 48 h (100 = growth as untreated, 0 = no growth, -100 = all killed)
Common to all, as to conditions: 10 µM unless noted

Assay [1] deals with SR leukemia.
The subject of assay [2] is RPMI-8226 leukemia.
Assay [3] deals with OVCAR-5 ovarian.
Assay [4] relates to OVCAR-4 ovarian.
In assay [5] the test system is SK-OV-3 ovarian.
Assay [6] concerns IGROV1 ovarian.
In assay [7] the test system is OVCAR-3 ovarian.
The test system of assay [8] is HS 578T breast.
The subject of assay [9] is NCI/ADR-RES ovarian.
The subject of assay [10] is T-47D breast.
For assay [11], the system named is BT-549 breast.
In assay [12] the test system is MDA-MB-435 melanoma.
Assay [13] deals with SW-620 colon.
Assay [14] has as its system MCF7 breast.
The test system of assay [15] is HCT-116 colon.
Assay [16] has as its system HCC-2998 colon.
The test system of assay [17] is KM12 colon.

Take `O=C1CN(CCN2CC(=O)N(Cc3ccccc3)C(=O)C2)CC(=O)N1Cc1ccccc1`: the growth in assay [1] is 108%; in assay [2], 99.5%; in assay [3], 109%; in assay [4], 106%; in assay [5] it was 113%; in assay [6] it was 109%. In addition, the growth in assay [7] was 109%; in assay [8], 96.7%; in assay [9], 103%; in [10], 99%; in [11] it was 104%; in assay [12], 106%. Moreover, the growth was 96.8% in assay [13]; 94.7% in [14]; 98.6% in [15]; 121% in assay [16]; 103% in [17].

With `CCOC(=O)c1c2c(n(-c3ccc(C#N)cc3)c1-c1ccccc1)C=CCC2`, the growth in [1] was 92.1%; in [2], 85.8%; in [3] it was 96.7%; in assay [4], 77.2%; in assay [5], 89.6%; in assay [6] it was 77.9%. Further, the growth in assay [7] was 105%; in assay [8], 99.3%; in assay [9] it was 94%; in assay [10], 72.6%; in assay [11] it was 97.8%; in [12] it was 95.3%. For the same compound, the growth in assay [13] is 96.9%; in [14], 76.4%; in assay [15] it was 66.2%; in assay [16], 90.5%; in [17], 91.8%.

`Cc1ccc(C(C)C)cc1C(=O)C[n+]1ccccc1`: the growth in [1] was 86.1%; in assay [2], 114%; in assay [3] it was 91.1%; in assay [4], 101%; in assay [5], 97.7%; in [6] it was 98.6%. In addition, the growth in assay [7] was 101%; in assay [8], 100%; in assay [9], 107%; in assay [10], 88.7%; in [11], 95.8%; in assay [12], 101%. Further, the growth in [13] was 106%; in [14], 87.1%; in assay [15], 79%; in assay [16], 107%; in [17], 101%.

On to `CCOC(=O)c1c(C)nc2c(c1N)CC(=O)N2Cc1ccc(F)cc1`, for which the growth is 99.5% in assay [1]; 80.1% in assay [2]; 103% in assay [3]; 94.7% in assay [4]; 95% in [5]; 99.5% in assay [7]. Also, the growth in assay [8] is 91.5%; in assay [9], 99%; in [10] it was 73.2%; in [11], 72.5%; in [12], 99.8%; in assay [13], 92.2%. For the same compound, the growth in [14] was 96.1%; in [15], 87.6%; in assay [16] it was 103%; in assay [17] it was 97.7%.

For `COc1ccn2c(C(C)=O)cc(C(=O)c3ccc4c(c3)Sc3ccccc3N4)c2c1`, the growth in assay [1] is 5.07% (active); in assay [2] it was 11.1%; in assay [3], 36.9%; in [4] it was 50.2%; in [5], 18.8%; in assay [7], -47.8% (active). The growth in assay [8] is 41.9%; in assay [9] it was 12.7%; in [10], 57.4%; in [11], 55.6%; in assay [12] it was -32.9% (active); in [13], 23.4%. Also, the growth is 20.9% in [14], 1.38% (active) in assay [15], 21.2% in [16] and 7.27% (active) in [17].

With `COc1ccc(C(=O)n2nc(-c3ccccc3)nc2N)cc1OC`, the growth in assay [1] is 80.6%; in assay [2], 92.1%; in [3], 96.7%; in [4], 90.9%; in [5] it was 80.8%; in assay [6], 73.5%. Further, the growth in assay [7] is 94.5%; in assay [8] it was 92.1%; in [9], 96.5%; in [10], 56.4%; in assay [11], 94.6%; in assay [12] it was 109%. Besides, the growth in [13] is 90.3%; in assay [14] it was 44.3%; in assay [15], 98.2%; in assay [16] it was 97.9%; in [17], 85.8%.

In the case of `COc1cc(/C=N/NC(=O)c2ccc(C)nc2)cc(OC)c1OC`, the growth was 103% in [1]; 121% in assay [2]; 103% in assay [3]; 96.4% in assay [4]; 112% in [5]; 107% in [6]. Besides, the growth in assay [7] is 119%; in assay [8], 88.6%; in assay [9] it was 102%; in assay [10], 104%; in [11], 105%; in assay [12], 109%. Further, the growth in [13] was 95.6%; in assay [14], 103%; in assay [15] it was 110%; in [16], 106%; in assay [17], 97.8%.

`CC(=O)CC[C@H]1C(=O)N[C@@H](C(C)C)C(=O)N[C@@H](Cc2cc(O)cc(F)c2)C(=O)N2CCC[C@H](N2)C(=O)O[C@H](/C(C)=C/C=C/C(=O)OC(C)(C)C)C/C=C/C=C/[C@H](O)[C@H](C)[C@H]1O`: the growth is 16.7% in assay [1]; 37.1% in assay [2]; 88.6% in [3]; 56.6% in [4]; 48.8% in [5]; 54.2% in assay [7]. Moreover, the growth in assay [8] is 55.9%; in assay [9], 77.7%; in assay [10], 55%; in assay [11], 39.6%; in assay [12], 43%; in assay [13], 25.4%. Moreover, the growth in assay [14] was 48.2%; in assay [15] it was 26.6%; in assay [16], 51.8%; in assay [17], 34.1%.

As for `OC(c1ccccc1)C(NC(Cc1ccccc1)c1ccccc1)c1ccccc1` (centres undefined), the growth is 91.4% in [1]; 73.6% in assay [2]; 90.8% in [3]; 89.1% in assay [4]; 91.7% in assay [5]; 67% in assay [6]. The growth in assay [7] was 96.9%; in [8], 92.2%; in assay [9] it was 82.6%; in [10], 73.6%; in [11], 91.4%; in assay [12], 97.9%. Moreover, the growth is 90% in assay [13]; 104% in [14]; 77.1% in assay [15]; 96.1% in assay [16]; 89.1% in [17].

With `c1ccc(-c2nc3sc(-c4ccccc4)cn3n2)cc1`, the growth is 90.4% in [1]; 85.5% in [2]; 122% in assay [3]; 76.1% in assay [4]; 94.2% in assay [5]; 56.2% in assay [6]. The growth is 83.5% in [7]; 90.1% in assay [8]; 85.6% in assay [9]; 36.7% in [10]; 99.9% in [11]; 99.2% in assay [12]. The growth in [13] was 94.9%; in assay [14], 38.3%; in assay [15], 88.9%; in [16], 104%; in [17], 81.1%.

`c1ccc2cc(C[n+]3ccn(CCCCCCCCCCCCn4cc[n+](Cc5ccc6ccccc6c5)c4)c3)ccc2c1`: the growth in [1] was -50% (active); in assay [2], -70.7% (active); in [3], -25.3% (active); in assay [4] it was -60.1% (active); in assay [5], -47.9% (active); in [7], -88.7% (active). Besides, the growth in [8] is -59.2% (active); in assay [9], 61.7%; in assay [10] it was -53.1% (active); in [11], -82.8% (active); in assay [12] it was -97.1% (active); in [13], -55.7% (active). Also, the growth in [14] was -70.5% (active); in assay [15], -61.8% (active); in [16], -83.4% (active); in [17], -86.9% (active).

Consider `CC(C)(C)NC(=O)C(OC(=O)c1cccc(Cl)c1)c1ccc(Cl)cc1` (centres undefined), for which the growth is 103% in assay [1]; 102% in assay [2]; 94.5% in assay [3]; 105% in assay [4]; 93.1% in assay [5]; 104% in assay [6]. The growth in [7] was 103%; in assay [8], 110%; in assay [9], 101%; in assay [10] it was 96.8%; in assay [11], 82.9%; in [12] it was 107%. The growth in assay [13] was 103%; in [14], 95.8%; in assay [15], 74.7%; in assay [16], 107%; in assay [17], 100%.

Turning to `O=C(O)CCC(=O)Nc1nnc(-c2ccccc2)s1`, the growth is 95.6% in [1]; 99.4% in [2]; 107% in assay [3]; 109% in assay [4]; 95.6% in assay [5]; 101% in [7]. Further, the growth in assay [8] was 111%; in assay [9] it was 107%; in [10] it was 94.3%; in assay [11] it was 102%; in [12], 100%; in [13] it was 108%. In addition, the growth was 79.9% in assay [14], 103% in assay [15], 102% in assay [16] and 103% in assay [17].

In the case of `O=c1n(Cc2ccc3ccccc3c2)ccn1Cc1ccc2ccccc2c1`, the growth in assay [1] is 97%; in [2] it was 104%; in [3], 82.1%; in [4] it was 69.3%; in assay [5], 90.5%; in [7], 100%. Moreover, the growth in assay [8] is 86.9%; in assay [9], 86.8%; in assay [10], 55.5%; in assay [11], 92.4%; in [12], 107%; in assay [13] it was 102%. For the same compound, the growth in assay [14] was 97.6%; in [15] it was 70.6%; in assay [16], 103%; in assay [17] it was 96.4%.

`Cc1ccc(S(=O)(=O)Oc2ccc(NC(=O)c3ccc(Cl)cc3)cc2)cc1`: the growth in assay [1] is 93.6%; in [2], 97.6%; in assay [3], 107%; in [4] it was 96.5%; in [5], 98.5%; in [6], 97.8%. Also, the growth in [7] is 103%; in [8], 107%; in [9], 99.4%; in [10], 98.1%; in assay [11], 90.8%; in assay [12], 105%. Also, the growth in [13] was 103%; in assay [14], 91.8%; in assay [15] it was 81%; in assay [16] it was 104%; in assay [17], 103%.

Consider `CCS(=O)(=O)c1ncnc2nc[nH]c12`, for which the growth was 97.8% in assay [1]; 95.9% in assay [2]; 98.1% in assay [3]; 106% in [4]; 95.2% in [5]; 109% in [6]. Further, the growth in assay [7] is 111%; in assay [8] it was 97.6%; in [9] it was 104%; in assay [10], 89.8%; in assay [11] it was 90.9%; in assay [12], 104%. The growth is 99.8% in assay [13]; 89.2% in assay [14]; 87.3% in [15]; 107% in [16]; 108% in [17].

Consider `CCc1ccc(Oc2c(-c3ccc(OCCc4cccc(C(F)(F)F)c4)cc3O)n[nH]c2C(F)(F)F)cc1`, for which the growth in assay [1] is 47.3%; in assay [2] it was 3.94% (active); in assay [3], 84.3%; in assay [4], 22%; in assay [5], 64.9%; in [6] it was 32.8%. Besides, the growth in [7] is 0.567% (active); in [8], 51.1%; in [9] it was 42%; in [10] it was 6.59% (active); in assay [11], 86.5%; in [12], 27.1%. For the same compound, the growth in assay [13] was 14.7%; in assay [14], 27.8%; in assay [15], 0% (active); in assay [16], 89.4%; in [17], 46.4%.

With `Cc1ccc(C(=O)N/N=C/c2cccc([N+](=O)[O-])c2)cn1`, the growth was 108% in assay [1]; 93% in assay [2]; 108% in [3]; 111% in assay [4]; 102% in assay [5]; 108% in assay [6]. In addition, the growth in assay [7] was 118%; in [8], 93.1%; in assay [10], 93.1%; in assay [11] it was 122%; in [12], 100%; in assay [13], 103%. Besides, the growth in [14] was 101%; in assay [15], 105%; in assay [16], 107%; in assay [17], 107%.

Source of the values: PubChem BioAssay (NCI).
